# Experimental data from PubChem BioAssay AID2551 (National Center for Advancing Translational Sciences (NCATS), 2010).
# The whole screen tested about 310,000 compounds, of which about 17,000 (5.5%) were called active. Where a call stands in place of a potency, no number is given. About 11% were inconclusive and are not listed. Calls come from the whole dose curve; as a rule, active = well fitted inhibition curve with a large enough effect; inconclusive = small, poorly fitted or top-dose-only effect, or effect the other way; inactive = no such curve, though single readings can be large or run the other way. Many of the other results were omitted from the sample, so actives are more common in it than they were.
# Target: Nuclear receptor ROR-gamma (Mus musculus) (UniProt P51450)
# Sequence (P51450 whole entry, looked up): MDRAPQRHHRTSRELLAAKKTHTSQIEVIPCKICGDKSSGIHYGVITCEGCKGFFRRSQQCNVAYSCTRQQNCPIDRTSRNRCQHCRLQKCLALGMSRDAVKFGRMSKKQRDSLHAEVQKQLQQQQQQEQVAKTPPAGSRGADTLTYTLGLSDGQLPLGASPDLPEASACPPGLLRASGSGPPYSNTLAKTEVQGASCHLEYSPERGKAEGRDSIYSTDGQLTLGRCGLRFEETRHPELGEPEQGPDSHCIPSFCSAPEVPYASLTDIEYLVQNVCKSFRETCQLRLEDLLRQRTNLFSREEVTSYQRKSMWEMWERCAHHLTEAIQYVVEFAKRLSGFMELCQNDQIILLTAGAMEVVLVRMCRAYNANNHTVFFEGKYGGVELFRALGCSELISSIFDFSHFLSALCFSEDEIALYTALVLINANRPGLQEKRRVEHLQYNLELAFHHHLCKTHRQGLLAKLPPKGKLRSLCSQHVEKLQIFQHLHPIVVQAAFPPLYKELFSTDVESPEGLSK
# Test: qHTS for inhibitors of ROR gamma transcriptional activity; note: nearly all actives have a fitted effect of over 60% in size
# Conditions: Drosophila S2 Gal4-RORgamma UAS-luciferase reporter, 20 h; series mostly up to 53.6 µM
# Text: NIH Molecular Libraries Probe Production Network [MLPCN] NIH Chemical Genomics Center [NCGC] MLPCN Grant: R03 DA026211-01 Assay Provider: Dan Littman, New York University Assay Overview: The retinoic acid-related orphan receptor (ROR) gamma is a transcription factor that has a central role in the differentiation of Th17 cells, a subset of T helper cells that secrete the inflammatory cytokines IL-17, IL-17F, and IL-22. Th17 cells have been implicated in graft versus host disease, autoimmune disease and asthma. ROR gamma is induced in naive T helper cells in the presence of TGF-beta combined with IL-6, IL-21, or IL-23, and thereafter directs the expression of the Th17 lineage cytokines. To study the mechanism of action of ROR gamma, an insect cell-based assay was screened. This Drosophila Schneider cell line was stably transfected with two vectors: a gene expressing a fusion of the Gal4 DNA binding domain and ROR gamma transactivation domain under the control of the metallothionine promoter and a Photinus luciferase reporter regulated by the Gal4 binding site enhancer, UAS. […] Small molecule inhibitors of ROR gamma activity are detected by a decrease in luciferase reporter activity.
# Assay Protocol Summary: For screening, 600 cells in 4 uL/well were dispensed into white solid 1536-well plates (Grenier) using a solenoid-based dispenser. Following transfer of 23 nL compound or DMSO vehicle by a pin tool, the plates were incubated 1 hr at ambient temperature, and 1 uL/well copper sulfate (700 uM final concentration) was added. The plates were centrifuged 15 s at 1000 RPM and incubated 20 hr at ambient temperature. After addition of 1.5 uL Photinus luciferase detection reagent, the plates were incubated 10 min at ambient temperature and then read by an ViewLux (Perkin Elmer) to detect luminescence. Keywords: NIH Roadmap, MLPCN, MLI, MLSMR, qHTS, NCGC, qHTS, nuclear hormone receptor, retinoic acid-related orphan receptor, ROR gamma
# Potency is the fitted concentration of half-maximal effect.
row,SMILES,Potency
1,CC1=C(C(=O)OC(C)(C)C)C(c2ccc(Br)cc2)NC(=O)N1CCCC(=O)O (stereo not drawn),inactive
2,CCOC(=O)c1c(NC(=O)C(C)Sc2c[nH]c3ccccc23)sc2c1CCC2 (stereo not drawn),inactive
3,CCOC(=O)c1c(NC(=O)c2ccc(Br)o2)sc2c1CCCC2,inactive
4,CCCOc1ccc(C(=O)C(CCC(CNCC)C(=O)c2ccc(OCCC)cc2)CNCC)cc1 (stereo not drawn),15.8 µM (active)
5,CCOC(=O)c1cc(S(=O)(=O)NCCc2ccc(OC)c(OC)c2)cn1C,inactive
6,O=C(CSc1cccc2cccnc12)N/N=C/c1cccnc1,7.08 µM (active)
7,Cc1ccc(CNC(=O)c2c(-c3ccccc3)noc2C)cc1,inactive
8,CC(C)N(C(=O)Cn1cc(S(=O)(=O)CC(=O)N2CCOCC2)c2ccccc21)C(C)C,inactive
9,Cc1ccc(CNCc2ccc3c(c2)OCO3)c(C)c1,inactive
10,c1ccc(CN2CCC(N=C3NN=C(c4ccc5c(c4)OCCO5)CS3)CC2)cc1,10 µM (active)
11,CCOC(=O)c1c(-c2ccc(C)cc2)csc1/N=C(\C)C1=C(O)c2ccccc2C1=O,inactive
12,CSc1cccc(NC(=S)N(Cc2ccccc2)Cc2ccccn2)c1,6.31 µM (active)
13,O=C(N/N=C/c1c[nH]c2ccccc12)c1ccccc1O,5.62 µM (active)
14,CN1CCN(C(=O)CCc2nc(-c3ccc(Cl)cc3)no2)CC1,inactive
15,CCS(=O)(=O)N1Cc2ccccc2CC1C(=O)Nc1ccc(OC)cc1OC (stereo not drawn),inactive
16,C=CCN1C(=NC(=O)COc2ccccc2)SC2CS(=O)(=O)CC21 (stereo not drawn),inactive
17,O=C(C[C@H]1C(=O)N(c2ccc(F)c(F)c2)C[C@@H]1Cc1ccccc1)Nc1ccccc1,inactive
18,CCOC(=O)C1=C(C)NC(=O)NC1c1ccccc1 (stereo not drawn),inactive
19,CN(CC(=O)Nc1c(Cl)cccc1Cl)C(=O)CNC(=O)C1CCCCC1,inactive
20,Cc1ccc(-n2c(SCC(=O)N3c4ccccc4Sc4ccccc43)nnc2-c2ccncc2)cc1,inactive
21,Cc1cccc(CCNS(=O)(=O)c2ccc3c(c2)NC(=O)CO3)c1,inactive

row,SMILES,Potency
1,COc1cccc(NC(=S)NCCCN2CCOCC2)c1,inactive
2,Cc1cc(/C=N/NC(=O)CC2(C)OCCO2)c(C)n1-c1ccc(Cl)c(Cl)c1,17.8 µM (active)
3,COc1ccc(C)cc1N(C(=O)Cn1nnc(-c2ccc(C)o2)n1)C(C(=O)NC1CCCC1)c1ccncc1 (stereo not drawn),inactive
4,CCOc1c(CNCc2ccc(C(=O)O)cc2)cccc1OC,inactive
5,C[n+]1cc(-c2ccccc2)oc1-c1ccccc1,inactive
6,Cc1cc(NS(=O)(=O)c2ccc(NC(=O)c3cccnc3)cc2)nc(C)n1,inactive
7,Cc1c(Cl)cccc1NC(=S)NCc1ccc2c(c1)OCO2,7.08 µM (active)
8,CCCc1cc(=O)[nH]c(SCC(=O)Nc2sc3c(c2C#N)CCCC3)n1,inactive
9,COc1cccc(-n2cc(C(=O)O)c3ccccc3c2=O)c1,inactive
10,CCOC(=O)C1=C(NC(=S)NC(=O)c2ccccc2)c2ccccc2CC1(C)C,4.47 µM (active)
11,COc1ccc(Nc2nnc(C)c3ccccc23)cc1,inactive
12,CCC(=O)N1c2ccc(S(=O)(=O)NCc3ccco3)cc2CC1C (stereo not drawn),inactive
13,COc1ccc(NC(=O)CSc2ccc(-c3ccco3)nn2)c(OC)c1,inactive
14,CN(c1ccccc1)S(=O)(=O)c1cc(C(=O)OCC(=O)N2CCN(C(=O)c3ccco3)CC2)ccc1Cl,inactive
15,CCc1nnc(NC(=O)CCC(=O)N2CCN(c3cc(C)ccc3C)CC2)s1,inactive
16,COc1c(C)cccc1C(=O)Nc1cc(Cl)ccc1N1CCOCC1,inactive
17,Cc1ccc(Cl)cc1NC(=O)c1ccccn1,inactive
18,COC(=O)c1ccc2c(=O)n(CC3CCCO3)c(=S)[nH]c2c1 (stereo not drawn),2.82 µM (active)
19,CCC(C)[C@H](NC(=O)N1CCn2c1nc1ccccc12)C(=O)NCc1ccc(OC)cc1 (stereo partly drawn),inactive
20,COc1ccc2oc(=O)cc(-c3cc4ccccc4o3)c2c1,inactive
21,O=C(CCCOc1ccc(Cl)cc1Cl)NNC(=O)C1CCC1,inactive

row,SMILES,Potency
1,COc1ccc(N=Nc2ccc(O)c(P(=O)(c3ccccc3)c3ccccc3)c2)cc1,inactive
2,O=[N+]([O-])c1ccc(N2CCN(c3ccc(F)cc3)CC2)cn1,inactive
3,COc1ccc(C(=O)NC2CCN(C(=S)NCCc3ccccc3)CC2)cc1,inactive
4,Cc1n[nH]c(=O)c2c1nnn2Cc1ccc(F)cc1,inactive
5,CC(NC(=S)NNS(=O)(=O)c1ccc(C(C)(C)C)cc1)c1ccccc1 (stereo not drawn),8.91 µM (active)
6,CC(NC(=O)c1ccc(Cl)cc1)C(=O)N1CCCCC1 (stereo not drawn),inactive
7,CCC(=O)NCCc1nc2ccccc2n1CC,inactive
8,CCOC(=O)C1=C(CCc2ccccc2)NC(=O)NC1c1ccc2ccccc2c1 (stereo not drawn),inactive
9,CCCn1nc(NS(=O)(=O)c2ccc(F)cc2)c2cc3ccccc3nc21,inactive
10,CN(CCOc1ccc(CC2SC(=O)NC2=O)cc1)c1ccccn1 (stereo not drawn),inactive
11,c1ccc(CCN2CN=C(Nc3nc4ccccc4o3)NC2)cc1,inactive
12,CCOC(=O)C/C(C)=N\Nc1ccc([N+](=O)[O-])cc1[N+](=O)[O-],inactive
13,Cc1cccc(C(=O)NC(=S)N(C)C2CCCCC2)c1,1.78 µM (active)
14,CSc1ccccc1NC(=O)Cc1ccc(Br)cc1,inactive
15,Cc1ccnc(Nc2nc3ccccc3s2)n1,inactive
16,COc1cc(C(C(=O)NC2CCCC2)N(Cc2ccccc2)C(=O)c2snc(C(N)=O)c2N)ccc1O (stereo not drawn),inactive
17,O=C(CNC(=O)OCc1ccccc1)NC1CCCCNC1=O (stereo not drawn),inactive
18,COc1cc2[nH]c(=S)n(Cc3ccc(C)o3)c(=O)c2cc1OC,5.01 µM (active)
19,Cc1ccc(N=C2NC(=O)/C(=C/C=C/c3ccco3)S2)cc1C,inactive
20,CCOc1ccc(/C=N/NC(N)=S)cc1,5.01 µM (active)
21,Oc1c(Br)cccc1/C=N/Nc1c(F)c(F)c(F)c(F)c1F,inactive
